Measured values reported in PubChem BioAssay.
Calls of active or inactive are those of the source.

Tests used:
[1] = binders of probe aFSTL3 on microarray, primary screen, stem cell growth factor project, biochemical, small-molecule microarray, fluorescence 635/667 (AID 1064); conditions: higher = more signal;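 further: measures binding of the biotinylated anti-FSTL3 antibody to printed compounds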
[2] = binders from COS7 lysate, DM2A8 probe, primary screen, torsin A project, cell lysate, small-molecule microarray, fluorescence 635/667 (AID 1065); conditions: higher = more signal, COS7 lysate expressing mutant human TOR1A
[3] = binders of probe aFGF2 on microarray, primary screen, stem cell growth factor project, biochemical, small-molecule microarray, fluorescence 635/667 (AID 1067); conditions: higher = more signal;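 further: measures binding of biotinylated aFGF2 protein to printed compounds on slides; z-score merges feature fluorescence and signal-to-noise across triplicate slides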
[4] = binders of probe aFGF10 on microarray, primary screen, stem cell growth factor project, biochemical, small-molecule microarray, fluorescence 635/667 (AID 1071); conditions: higher = more signal;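 further: score merges 667 nm spot intensity and signal to noise from triplicate slides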
[5] = molecular target: Neurogenic locus notch homolog protein 2 (Homo sapiens) (UniProt Q04721); test: Notch2 binders on small-molecule microarrays, primary screen, biochemical, small-molecule microarray, 635 nm fluorescence, stem cell growth factors (AID 1073); conditions: Notch2 binding, higher = more signal
[6] = molecular target: Pro-neuregulin-1, membrane-bound isoform (Homo sapiens) (UniProt Q02297); test: NRG1 binders on small-molecule microarrays, primary screen, psychiatric disease protein project, biochemical, small-molecule microarray, fluorescence 635/667 (AID 1075); conditions: NRG1 binding, 635 nm fluorescence, higher = more signal;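 further: score combines 667 nm spot fluorescence with signal to noise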
Sequence of Pro-neuregulin-1, membrane-bound isoform (Homo sapiens) (Q02297 whole entry, looked up, the tested form may be a part, canonical isoform): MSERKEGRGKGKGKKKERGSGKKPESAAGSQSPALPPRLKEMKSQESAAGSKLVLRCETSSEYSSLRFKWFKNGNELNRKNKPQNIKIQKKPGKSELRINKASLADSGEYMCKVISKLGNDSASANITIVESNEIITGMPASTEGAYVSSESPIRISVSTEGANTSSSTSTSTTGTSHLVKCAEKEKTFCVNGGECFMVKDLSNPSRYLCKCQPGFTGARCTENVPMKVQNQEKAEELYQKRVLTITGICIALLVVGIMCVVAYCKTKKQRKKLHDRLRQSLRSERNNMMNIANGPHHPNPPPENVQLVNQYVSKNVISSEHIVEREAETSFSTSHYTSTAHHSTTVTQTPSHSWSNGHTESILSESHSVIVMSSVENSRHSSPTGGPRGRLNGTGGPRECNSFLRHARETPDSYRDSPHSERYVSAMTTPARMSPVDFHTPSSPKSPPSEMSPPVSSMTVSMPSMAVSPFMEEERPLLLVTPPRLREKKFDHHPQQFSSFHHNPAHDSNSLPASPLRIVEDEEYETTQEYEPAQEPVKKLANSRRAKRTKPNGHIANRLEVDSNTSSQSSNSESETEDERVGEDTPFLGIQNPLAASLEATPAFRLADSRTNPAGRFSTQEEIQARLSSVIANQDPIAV

[7] = system: Neuregulin-1 EGF-like domain; test: binders of neuregulin-1 EGF-like domain, primary screen, biochemical, small-molecule microarray, 635 nm fluorescence (AID 1081); conditions: small-molecule microarray binding, higher = more signal;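 further: binding of the protein to compounds printed on small-molecule microarray slides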
[8] = FRG1 promoter luciferase signal modulators, primary screen, FRG1 inhibition for FSHD, cell-based, C2C12 myotubes, firefly/Renilla luciferase, luminescence (AID 1084); conditions: higher = more signal, called active from +8 up or from −8 down
[9] = binders of probe aFST on microarray, primary screen, stem cell growth factor project, biochemical, small-molecule microarray, fluorescence 635/667 (AID 1086); conditions: higher = more signal;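 further: score merges 667 nm fluorescence with signal-to-noise of each printed compound spot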
[10] = binders of probe aHhip on microarray, primary screen, stem cell growth factor project, biochemical, small-molecule microarray, fluorescence 635/667 (AID 1087); conditions: higher = more signal;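 further: score merges spot fluorescence at 667nm with spot signal to noise ratio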
[11] = system: PRMT1 (protein arginine N-methyltransferase 1); test: PRMT1 binders on small-molecule microarrays, primary screen, biochemical, small-molecule microarray, 635 nm fluorescence (AID 1088); conditions: small-molecule microarray binding, higher = more signal;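 further: binding of Prmt1 protein to compounds spotted on small-molecule microarray slides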
[12] = yeast growth modulation, basal conditions, primary screen, YJM789 clinical isolate, OD600, 24 h (AID 1089);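 further: growth of clinical yeast isolate S. cerevisiae YJM 789 seeded 1000 cells per well; test concentration not given here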; conditions: S. cerevisiae YJM789 growth, higher = more signal, called active from +8 up or from −8 down
[13] = fission yeast growth modulation, primary screen, strain 972, OD600, 24 h, no modulator (AID 1090);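 further: basal condition with compound alone and no growth modifier present; test concentration not given here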; conditions: S. pombe 972 growth, higher = more signal, called active from +8 up or from −8 down
[14] = S. cerevisiae growth modulation with rapamycin, primary screen, strain BY4716, OD600, 96 h (AID 1091); conditions: higher = more signal, called active from +8 up or from −8 down; further: test concentration not given here
[15] = molecular target: Torsin-1A-interacting protein 2 (Homo sapiens) (UniProt Q8NFQ8); test: LULL1 binders on small-molecule microarray, primary screen, cell lysate, human LULL1 lysate, 635/667 nm fluorescence (AID 1092); conditions: hLULL1 lysate binding, 635 nm fluorescence, higher = more signal;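 further: probe is lysate of COS7 cells overexpressing human LULL1; score merges per-feature 667 nm fluorescence with signal-to-noise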
Sequence of Torsin-1A-interacting protein 2 (Homo sapiens) (Q8NFQ8 whole entry, looked up): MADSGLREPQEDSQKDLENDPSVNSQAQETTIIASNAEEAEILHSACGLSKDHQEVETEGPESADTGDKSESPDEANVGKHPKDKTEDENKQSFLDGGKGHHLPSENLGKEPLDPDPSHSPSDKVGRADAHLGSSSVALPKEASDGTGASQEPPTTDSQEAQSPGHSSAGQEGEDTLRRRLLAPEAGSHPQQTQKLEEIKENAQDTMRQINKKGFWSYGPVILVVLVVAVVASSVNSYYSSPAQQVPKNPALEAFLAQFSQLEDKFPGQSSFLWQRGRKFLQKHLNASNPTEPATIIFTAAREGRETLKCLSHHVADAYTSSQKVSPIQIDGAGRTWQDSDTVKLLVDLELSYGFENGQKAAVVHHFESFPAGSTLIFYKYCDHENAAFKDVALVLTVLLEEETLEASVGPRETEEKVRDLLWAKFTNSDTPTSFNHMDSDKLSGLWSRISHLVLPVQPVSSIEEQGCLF

[16] = E. coli growth modulation, two-sided OD650, primary screen, E. coli filamentation project, strain DRC41, 24 h (AID 1093); conditions: OD650, 24 h, higher = more signal, called active from +8 up or from −8 down;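 further: MC1000 strain lacking acrAB efflux and sulA so SOS filamentation is blocked; test concentration not given here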
[17] = small-molecule microarray binders of probe aLefty2, primary screen, biochemical, biotinylated probe, 635/667 nm fluorescence (AID 1094); conditions: higher = more signal;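 further: score merges spot fluorescence near 667 nm with spot signal-to-noise ratio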
[18] = system: Noggin (protein binding on small-molecule microarray); test: Noggin binders on small-molecule microarray, primary screen, biochemical, 635/667 nm fluorescence (AID 1095); conditions: 635 nm fluorescence, higher = more signal;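 further: score merges 667 nm feature fluorescence with signal to noise over triplicate slides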
[19] = molecular target: Neurogenic locus notch homolog protein 3 (Homo sapiens) (UniProt Q9UM47); test: NOTCH3 binders on small-molecule microarray, primary screen, biochemical, 635/667 nm fluorescence (AID 1096); conditions: NOTCH3 binding, 635 nm fluorescence, higher = more signal
Sequence of Neurogenic locus notch homolog protein 3 (Homo sapiens) (Q9UM47 whole entry, looked up): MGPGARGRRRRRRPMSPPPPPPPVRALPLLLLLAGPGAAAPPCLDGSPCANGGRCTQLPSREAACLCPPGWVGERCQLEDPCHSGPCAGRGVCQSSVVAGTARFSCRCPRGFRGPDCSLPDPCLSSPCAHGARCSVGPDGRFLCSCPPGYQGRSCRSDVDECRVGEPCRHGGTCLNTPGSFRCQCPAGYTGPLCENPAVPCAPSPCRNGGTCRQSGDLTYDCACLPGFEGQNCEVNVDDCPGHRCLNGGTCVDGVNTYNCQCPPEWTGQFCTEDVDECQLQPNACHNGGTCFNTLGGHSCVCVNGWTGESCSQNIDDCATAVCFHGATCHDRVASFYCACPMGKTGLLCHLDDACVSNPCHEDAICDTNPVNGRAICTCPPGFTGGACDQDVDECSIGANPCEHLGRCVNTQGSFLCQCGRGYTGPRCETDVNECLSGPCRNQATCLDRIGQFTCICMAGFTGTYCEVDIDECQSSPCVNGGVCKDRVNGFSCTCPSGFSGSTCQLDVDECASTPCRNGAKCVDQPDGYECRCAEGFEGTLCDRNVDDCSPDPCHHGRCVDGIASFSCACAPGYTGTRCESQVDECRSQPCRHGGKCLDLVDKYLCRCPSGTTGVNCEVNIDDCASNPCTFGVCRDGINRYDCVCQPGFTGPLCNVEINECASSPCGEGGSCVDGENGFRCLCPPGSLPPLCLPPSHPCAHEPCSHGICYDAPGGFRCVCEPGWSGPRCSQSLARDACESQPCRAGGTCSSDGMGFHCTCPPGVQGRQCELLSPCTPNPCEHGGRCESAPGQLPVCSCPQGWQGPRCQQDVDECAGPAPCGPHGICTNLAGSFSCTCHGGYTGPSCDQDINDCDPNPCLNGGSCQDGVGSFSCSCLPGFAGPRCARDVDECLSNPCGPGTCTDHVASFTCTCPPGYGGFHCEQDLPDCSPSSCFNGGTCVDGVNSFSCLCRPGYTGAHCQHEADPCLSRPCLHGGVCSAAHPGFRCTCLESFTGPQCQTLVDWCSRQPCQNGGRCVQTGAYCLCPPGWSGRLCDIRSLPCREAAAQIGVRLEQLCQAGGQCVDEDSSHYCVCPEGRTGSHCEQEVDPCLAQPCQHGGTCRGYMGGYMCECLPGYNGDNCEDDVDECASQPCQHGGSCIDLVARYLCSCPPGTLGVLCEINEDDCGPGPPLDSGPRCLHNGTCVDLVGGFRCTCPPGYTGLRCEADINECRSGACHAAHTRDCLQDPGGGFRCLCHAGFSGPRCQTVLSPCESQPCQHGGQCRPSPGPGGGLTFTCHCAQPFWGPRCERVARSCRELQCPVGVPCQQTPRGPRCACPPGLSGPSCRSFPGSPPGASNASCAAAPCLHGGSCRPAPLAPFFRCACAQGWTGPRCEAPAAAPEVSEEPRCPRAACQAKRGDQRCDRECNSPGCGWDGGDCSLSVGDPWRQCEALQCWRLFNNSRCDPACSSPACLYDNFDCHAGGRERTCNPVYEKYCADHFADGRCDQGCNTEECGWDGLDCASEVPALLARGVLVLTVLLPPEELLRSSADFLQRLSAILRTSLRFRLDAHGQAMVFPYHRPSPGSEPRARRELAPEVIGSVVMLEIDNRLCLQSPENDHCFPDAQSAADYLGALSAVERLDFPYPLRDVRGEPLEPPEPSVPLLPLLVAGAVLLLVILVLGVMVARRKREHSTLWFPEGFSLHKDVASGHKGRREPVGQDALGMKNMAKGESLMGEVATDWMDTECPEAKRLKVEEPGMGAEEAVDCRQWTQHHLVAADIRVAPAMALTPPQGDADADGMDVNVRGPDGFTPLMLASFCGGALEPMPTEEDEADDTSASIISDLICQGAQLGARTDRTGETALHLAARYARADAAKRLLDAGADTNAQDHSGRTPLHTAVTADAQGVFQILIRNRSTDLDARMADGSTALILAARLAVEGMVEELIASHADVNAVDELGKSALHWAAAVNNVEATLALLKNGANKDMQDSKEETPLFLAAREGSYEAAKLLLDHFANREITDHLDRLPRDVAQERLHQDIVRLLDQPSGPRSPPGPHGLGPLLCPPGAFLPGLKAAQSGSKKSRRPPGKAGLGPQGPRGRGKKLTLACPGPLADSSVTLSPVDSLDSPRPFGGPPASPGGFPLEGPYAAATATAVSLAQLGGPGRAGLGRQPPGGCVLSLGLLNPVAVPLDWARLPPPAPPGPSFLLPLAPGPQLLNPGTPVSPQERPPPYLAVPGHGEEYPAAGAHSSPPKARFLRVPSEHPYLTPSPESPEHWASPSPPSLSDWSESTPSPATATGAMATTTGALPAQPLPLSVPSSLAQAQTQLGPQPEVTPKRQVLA

[20] = small-molecule microarray binders of probe aEGFR, primary screen, biochemical, biotinylated probe, 635/667 nm fluorescence (AID 1097); conditions: higher = more signal;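 further: probe is a biotinylated anti-EGFR antibody binding compounds printed on slides; score combines fluorescence near 667 nm and signal to noise of each spot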

SMILES	composite z-score [1]	composite z-score [2]	composite z-score [3]	composite z-score [4]	composite z-score [5]	composite z-score [6]	composite z-score [7]	z-score [8]	composite z-score [9]	composite z-score [10]	composite z-score [11]	z-score [12]	z-score [13]	z-score [14]	composite z-score [15]	z-score [16]	composite z-score [17]	composite z-score [18]	composite z-score [19]	composite z-score [20]
COC(=O)[C@@]1(Cc2ccc(OC)cc2)[C@H]2c3cc(C(=O)N(C)C)n(Cc4ccc(Cl)c(C(F)(F)F)c4)c3C[C@H]2CN1C(=O)c1ccccc1	1.33	0.218	0.262	0.473	1.47	1.39	1.03	0.282 (inactive)	1.73	1.71	0.295	1.01 (inactive)	1.38 (inactive)	2.98 (inactive)	3.06	-0.397 (inactive)	0.539	-0.0329	1.02	0.35
CCCC[C@@H]1C[C@H]1[C@@H](NC(=O)c1ccccc1)c1ccc(C(F)(F)F)cc1	0.79	-1.02	-0.0908	-0.333	-0.601	-0.612	-0.521	-0.858 (inactive)	0.0249	-0.175	-0.914	0.82 (inactive)	0.987 (inactive)	0.151 (inactive)	-0.962	-0.582 (inactive)	0.161	0.337	-0.769	-0.15
COCCOC(=O)N1C(=O)[C@@]2(c3cc(C#Cc4ccc(OC)cc4)ccc31)[C@H](c1ccccc1OCCO)N1[C@H](c3ccccc3)[C@H](c3ccccc3)OC(=O)[C@H]1[C@@H]2C(=O)N1CCCCCCC1	3.55	1.2	0.903	0.573	1.3	1.7	0.961	-0.633 (inactive)	3.39	1.47	1.27	-1.44 (inactive)	0.423 (inactive)	3.91 (inactive)	3.85	1.53 (inactive)	1.71	1.97	0.841	1.17
CCCNC(=O)[C@@]1(c2ccc([N+](=O)[O-])cc2)CC(=O)N(C2CCCCC2)[C@@H]1c1ccc(CO)cc1	-0.0597	0.256	-0.0133	0.588	1.03	0.675	1.27	-1.31 (inactive)	0.565	0.113	1.57	1.3 (inactive)	-0.514 (inactive)	1.11 (inactive)	2.8	0.824 (inactive)	0.0744	1.65	1.04	-0.0729
C=CCC(OC(C)=O)[C@@H]1[C@@H](N(Cc2cccc3ccccc23)C(=O)Cc2ccc(F)cc2)c2cc(OCCCO)ccc2N1C(=O)c1ccc2ccccc2n1 (stereo not given in full)	0.258	-0.0938	0.0631	0.0908	0.179	0.0429	-0.429	-1.11 (inactive)	0.382	0.347	-0.293	-0.145 (inactive)	0.732 (inactive)	-0.342 (inactive)	0.511	0.265 (inactive)	0.15	-0.283	0.104	-0.0897
O=C1NC(=O)C2C1C=CC(C(O)c1cccc3ccccc13)N2Nc1ccc(Cl)cc1Cl (stereo not given)	0.475	-0.974	-0.0752	0.51	1.49	1.53	1	-0.716 (inactive)	1.34	-0.0994	0.811	-1.94 (inactive)	-0.615 (inactive)	2.56 (inactive)	3.04	-1.43 (inactive)	0.162	-0.339	1.04	0.131
O=C1C2C=CC(C(O)c3ccccc3)N(Nc3ccccc3F)C2C(=O)N1c1ccccc1 (stereo not given)	-0.283	0.932	0.0248	0.373	0.99	0.801	0.834	-2.14 (inactive)	0.444	-0.191	0.101	0.181 (inactive)	0.815 (inactive)	0.285 (inactive)	2.61	-0.106 (inactive)	-0.0381	-0.0199	0.023	-0.067
COC(=O)[C@@]1(Cc2ccc(OC)cc2)[C@H]2c3cc(C(=O)N4CCCC4)n(Cc4cccc5ccccc45)c3C[C@H]2CN1C(=O)c1ccccc1	0.176	-0.214	0.401	0.672	1.8	1.42	0.831	-0.404 (inactive)	0.849	-0.115	-0.88	0.221 (inactive)	1.82 (inactive)	2.29 (inactive)	3.02	0.0929 (inactive)	0.0082	0.15	0.981	0.087
C=CCNC(=O)[C@H]1[C@@H]2C(=O)O[C@@H](c3ccccc3)[C@@H](c3ccccc3)N2[C@@H](c2ccc(O)cc2)[C@]12C(=O)N(C(=O)OCCOC)c1ccccc12	-0.548	0.267	0.0407	1.16	1.05	1.33	1.29	-1.96 (inactive)	0.303	-0.541	1.42	0.734 (inactive)	-0.66 (inactive)	2.39 (inactive)	2.84	0.507 (inactive)	-0.0095	0.537	1	0.0798
COC(=O)CCCCCCC(=O)Nc1ccc(NC(=O)CCCC[P+](c2ccccc2)(c2ccccc2)c2ccccc2)cc1	-0.493	0.725	-0.0639	0.695	0.336	-0.31	0.166	0.789 (inactive)	0.352	-0.0296	-0.148	-1.65 (inactive)	-7.18 (inactive)	-0.786 (inactive)	-0.891	-18.9 (active)	-0.232	1.23	0.973	0.0042
C=CCOC(=O)[C@H]1[C@@H]2C(=O)O[C@@H](c3ccccc3)[C@@H](c3ccccc3)N2[C@@H](c2ccc(OCCOC(=O)[C@@H]3C[C@@H]4C(=O)N[C@@H](CCCCNC(C)=O)C(=O)N4[C@@H]3c3ccc(O)cc3)cc2)[C@]12C(=O)Nc1ccc(I)cc12	-0.0041	0.689	-0.0466	0.892	1.43	1.23	1.37	-0.553 (inactive)	0.257	-0.323	1.52	1.29 (inactive)	0.145 (inactive)	4.21 (inactive)	1.88	-0.289 (inactive)	0.0594	1.19	0.981	0.117
